Measurements published in PubChem BioAssay (NCATS).
Inconclusive results are not listed. The source made the active and inactive calls. Unless noted, calls come from the whole dose curve; as a rule, active = well fitted curve in the direction sought with a large enough effect; inconclusive = small, poorly fitted or top-dose-only effect, or another doubt; inactive = no such curve, though single readings can be large; an effect the other way counts as inactive or inconclusive.

How the values were obtained:
[1] = NCATS anti-infectives library activity on HEK293 viability as a counter-qHTS vs the C. elegans viability qHTS (AID 1745854);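 note: HEK293 cells exposed to compounds for 24 hr before the viability read; % is set by controls: 0 for no effect and ±100 for the full control effect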
In short: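 HEK293 cells (1,500/well) exposed 24 hr at 37C to 1:5 titrations, up to 41.7 uM final; counter-screen to a C. elegans viability qHTS. Viability by CellTiter-Glo luminescence after 10 min at room temperature; digitonin as control.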

[2] = Viability counterscreen for antagonist of constitutive androstane receptor (CAR) against the NCATS DSHEA and TCM libraries (AID 1794837);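 note: compound exposure lasted 24 h before viability reading; 0% is about no effect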
In short: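 Viability was measured by CellTiter-Fluor fluorescence (405/540 nm, 1 hr) in HepG2-CYP2B6-hCAR cells. Cells were co-treated 24 hr with 48 uM CITCO (final), antagonist mode, and test substances.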

[3] = target: Nuclear receptor subfamily 1 group I member 3 (Homo sapiens) (UniProt Q14994); assay: Primary qHTS for agonist of constitutive androstane receptor (CAR) against the NCATS DSHEA and TCM libraries (AID 1794839);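 note: HepG2 cells expressing human CAR with a CYP2B6 reporter plus PK11195 antagonist; luciferase reporter luminescence read with ONE-Glo; 0% is about no effect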
Nuclear receptor subfamily 1 group I member 3 (Homo sapiens), sequence (Q14994 whole entry, looked up): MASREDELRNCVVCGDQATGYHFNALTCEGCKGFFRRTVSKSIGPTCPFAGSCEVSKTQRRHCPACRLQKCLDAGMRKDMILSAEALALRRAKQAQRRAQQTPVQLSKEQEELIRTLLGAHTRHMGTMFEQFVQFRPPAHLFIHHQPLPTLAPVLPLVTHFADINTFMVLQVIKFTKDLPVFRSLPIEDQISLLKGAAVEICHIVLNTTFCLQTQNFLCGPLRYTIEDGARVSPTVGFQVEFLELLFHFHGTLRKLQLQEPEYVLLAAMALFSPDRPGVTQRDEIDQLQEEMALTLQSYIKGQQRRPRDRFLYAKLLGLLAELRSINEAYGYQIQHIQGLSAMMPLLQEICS
In short: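 Agonist mode in presence of hCAR antagonist PK11195 (0.75 µM final): test substances, 24 h, 37 °C, on HepG2-CYP2B6-hCAR cells. Same-well readouts: fluorescence viability, then ONE-Glo luminescence; CITCO as reference agonist.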

[4] = HepG2 viability counterscreen (readout 2: ATP content) against the NCATS DSHEA and TCM libraries (AID 1794840);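 note: HepG2 cells exposed to substances for about 24 h; 0% is about no effect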
In short: (§1)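 Readout 1: cellular protease activity, GF-AFC substrate (25 uM final, 30 min, fluorescence 380/510 nm). Readout 2: ATP content by CellTiter-Glo luminescence after 30 min at RT. Both follow ~24 h exposure of HepG2 cells (1,000/well) to substances.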

[5] = HepG2 viability counterscreen (readout 1: protease activity) against the NCATS DSHEA and TCM libraries (AID 1794841);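 note: cells exposed to compounds for about 24 h before the protease read; 0% is about no effect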
In short: as §1

[6] = target: Glutathione peroxidase 1 (Homo sapiens) (UniProt P07203); assay: Primary qHTS Assay for Inhibitors of Recombinant Selenoprotein Glutathione Peroxidase 1 (GPX1) (AID 1845191); note: % is set by controls: 0 for no effect and ±100 for the full control effect; nearly all actives have a fitted effect of over 65% in size
Glutathione peroxidase 1 (Homo sapiens), sequence (P07203 whole entry, looked up): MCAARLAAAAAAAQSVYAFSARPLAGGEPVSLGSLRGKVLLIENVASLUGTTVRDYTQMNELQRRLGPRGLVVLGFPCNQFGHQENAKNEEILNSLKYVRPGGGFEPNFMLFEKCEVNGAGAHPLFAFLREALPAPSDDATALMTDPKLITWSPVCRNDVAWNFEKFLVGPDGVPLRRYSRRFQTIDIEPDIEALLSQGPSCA
In short: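 Recombinant GPX1 (10 nM final) was preincubated with compound for 30 min at room temperature, then reacted with 1 mM GSH, 0.5 mM CHP, 0.5 mM NADPH and 100 nM glutathione reductase; NADPH fluorescence (340/450 nm) was read at 0 and 15 min.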

[7] = target: Cytochrome P450 3A4 (Homo sapiens) (UniProt P08684); assay: qHTS for inhibitors of CYP3A4 against the NCATS DSHEA and TCM libraries (AID 1919971);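 note: % is set by controls: 0 for no effect and ±100 for the full control effect; inhibition lowers luminescence from luciferin made by CYP3A4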
In short: (§2)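 Luminescent P450-Glo format: compounds preincubated 15 min with enzyme and luciferin substrate, reaction run 30-45 min after NADPH regeneration solution. Intraplate controls: ketoconazole for CYP3A4 and CYP2C19, sulfaphenazole for CYP2C9.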

[8] = target: Cytochrome P450 2D6 (Homo sapiens) (UniProt P10635); assay: qHTS for inhibitors of CYP2D6 against the NCATS DSHEA and TCM libraries (AID 1919972); note: % is set by controls: 0 for no effect and ±100 for the full control effect
Cytochrome P450 2D6 (Homo sapiens), sequence (P10635 whole entry, looked up): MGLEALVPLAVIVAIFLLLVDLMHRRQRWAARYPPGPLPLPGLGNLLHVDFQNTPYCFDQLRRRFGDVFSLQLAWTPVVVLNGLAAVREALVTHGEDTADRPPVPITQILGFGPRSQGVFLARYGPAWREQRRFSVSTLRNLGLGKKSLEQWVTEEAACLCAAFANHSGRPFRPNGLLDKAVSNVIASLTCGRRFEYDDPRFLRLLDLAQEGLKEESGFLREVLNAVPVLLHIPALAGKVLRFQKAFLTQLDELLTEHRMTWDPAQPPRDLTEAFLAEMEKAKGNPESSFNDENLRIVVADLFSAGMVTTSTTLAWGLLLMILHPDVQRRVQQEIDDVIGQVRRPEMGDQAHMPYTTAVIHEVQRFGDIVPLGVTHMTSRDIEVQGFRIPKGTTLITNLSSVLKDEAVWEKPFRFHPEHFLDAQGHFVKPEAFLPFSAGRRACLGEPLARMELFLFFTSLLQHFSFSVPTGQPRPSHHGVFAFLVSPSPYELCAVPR
In short: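 Luminescent P450-Glo read-out of CYP2D6 turnover of a luciferin substrate after NADPH-driven reaction of 30-45 min at room temperature. Compounds were first preincubated 15 min with enzyme at titrated concentrations; quinidine was the intraplate control.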

[9] = target: Cytochrome P450 2C9 (Homo sapiens) (UniProt P11712); assay: qHTS for inhibitors of CYP2C9 against the NCATS DSHEA and TCM libraries (AID 1919973);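 note: luminogenic pro-luciferin CYP2C9 substrate turned into luciferin with NADPH regeneration; % is set by controls: 0 for no effect and ±100 for the full control effect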
In short: as §2

[10] = target: Cytochrome P450 2C19 (Homo sapiens) (UniProt P33261); assay: qHTS for inhibitors of CYP2C19 against the NCATS DSHEA and TCM libraries (AID 1919974);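 note: luminescence from luciferin released by CYP2C19 oxidation of a pro-luciferin substrate; % is set by controls: 0 for no effect and ±100 for the full control effect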
Cytochrome P450 2C19 (Homo sapiens), sequence (P33261 whole entry, looked up): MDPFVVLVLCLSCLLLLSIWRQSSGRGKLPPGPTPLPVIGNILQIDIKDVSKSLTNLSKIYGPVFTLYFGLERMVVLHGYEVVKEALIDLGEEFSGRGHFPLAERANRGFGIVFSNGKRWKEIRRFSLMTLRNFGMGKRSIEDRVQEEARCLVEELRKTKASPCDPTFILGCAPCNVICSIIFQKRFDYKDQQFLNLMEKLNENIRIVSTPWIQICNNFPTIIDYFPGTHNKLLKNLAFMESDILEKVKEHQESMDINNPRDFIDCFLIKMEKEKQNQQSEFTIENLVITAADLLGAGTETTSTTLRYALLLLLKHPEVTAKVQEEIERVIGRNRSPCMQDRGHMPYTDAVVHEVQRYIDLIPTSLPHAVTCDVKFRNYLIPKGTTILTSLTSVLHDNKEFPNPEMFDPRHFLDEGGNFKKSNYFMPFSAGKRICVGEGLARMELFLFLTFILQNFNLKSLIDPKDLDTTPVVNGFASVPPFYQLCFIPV
In short: as §2

[11] = KB-3-1 P-gp reporter qHTS against the NCATS DSHEA and TCM libraries (AID 1919975); note: 0% is about no effect
In short: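 Cell viability by CellTiter-Glo luminescence following ~72 h compound exposure (concentration-response). Uses parental, non-P-gp-overexpressing KB-3-1 line, 500 cells/well in DMEM/10% FBS, attached ~4 h before dosing.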

[12] = target: Cytochrome P450 1A2 (Homo sapiens) (UniProt P05177); assay: qHTS for inhibitors of CYPIA2 against the NCATS DSHEA and TCM libraries (AID 1919976)
In short: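 Human CYP1A2 with pro-luciferin substrate (typically 100 mM KPO4), 15 min preincubation with compound, then 1x NADPH regeneration for 30-45 min at room temperature in the dark. Luciferin quantified by luciferase luminescence; furafylline intraplate control.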

[13] = qHTS Counterscreen for compound interference against the NCATS DSHEA and TCM libraries (AID 1919978); settings: firefly luciferase detection reagent interference, luminescence;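 note: compounds preincubated with 1 µM D-luciferin or buffer before detection reagent; % of control where 0% means no effect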
In short: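 With 1 uM D-luciferin or phosphate buffer only, compounds at final 19.5 nM–39.8 uM were incubated for 15 min at room temperature. Luciferase detection reagent was then added, and luminescence was measured after a further 30 min at room temperature.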

[14] = Dual reporter qHTS for agonist of Pregnane X Receptor (hPXR) against the NCATS DSHEA and TCM libraries: Fluorescence readout (AID 1920058); note: 0% is about no effect
In short: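 hPXR-Luc HepG2 cells, 2000/well in charcoal-stripped serum, attached 5 h, dosed for ~24 h at 37 °C. Fluorescence read is CellTiter-Fluor viability (Ex/Em 405/540 nm); rifampicin positive, tetraoctyl ammonium bromide (92 µM) cytotoxicity controls.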

[15] = target: Nuclear receptor subfamily 1 group I member 2 (Homo sapiens) (UniProt O75469); assay: Dual reporter qHTS for agonist of Pregnane X Receptor (hPXR) against the NCATS DSHEA and TCM libraries: Luminescence readout (AID 1920059); note: 0% is about no effect
Nuclear receptor subfamily 1 group I member 2 (Homo sapiens), sequence (O75469 whole entry, looked up): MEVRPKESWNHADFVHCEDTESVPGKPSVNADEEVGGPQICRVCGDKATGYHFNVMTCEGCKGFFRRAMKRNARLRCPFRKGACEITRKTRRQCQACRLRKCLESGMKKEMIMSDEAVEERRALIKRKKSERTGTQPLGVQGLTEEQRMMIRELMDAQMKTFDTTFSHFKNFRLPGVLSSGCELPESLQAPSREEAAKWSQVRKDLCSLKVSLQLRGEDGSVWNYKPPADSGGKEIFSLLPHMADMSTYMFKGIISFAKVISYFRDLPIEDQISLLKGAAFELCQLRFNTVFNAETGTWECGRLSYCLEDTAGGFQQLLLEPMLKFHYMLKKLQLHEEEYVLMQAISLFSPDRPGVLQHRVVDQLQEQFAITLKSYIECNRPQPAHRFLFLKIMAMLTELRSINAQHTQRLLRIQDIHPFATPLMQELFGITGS
In short: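 hPXR-LucHepG2 cells in phenol red-free DMEM with 5% charcoal-stripped FBS, 2000 cells/well, attached 5 h, then exposed 24 h at 37C to compounds; rifampicin as positive agonist control (2.8 nM–92 uM). Luciferase luminescence read.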

[16] = target: Nuclear receptor subfamily 1 group I member 2 (Homo sapiens) (UniProt O75469); assay: Dual reporter qHTS for antagonist of Pregnane X Receptor (hPXR) against the NCATS DSHEA and TCM libraries: Luminescence Readout (AID 1920060);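 note: HepG2 cells carrying hPXR luciferase reporter stimulated with rifampicin at 2 µM; 0% is about no effect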
In short: (§3)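 HepG2 hPXR-Luc, 2000 cells/well, charcoal-stripped FBS medium; 5 h attach; RIF 2 uM final; 24 h 37C/5% CO2; CellTiter-Fluor 1 h, fluor 405/540; ONE-Glo 30 min RT, lum.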

[17] = Dual reporter qHTS for antagonist of Pregnane X Receptor (hPXR) against the NCATS DSHEA and TCM libraries: Fluorescence Readout (AID 1920061); note: 0% is about no effect
In short: as §3

[18] = target: Lysosomal acid glucosylceramidase (Homo sapiens) (UniProt P04062); assay: Glucocerebrosidase-p2 (AID 348; in the data active = potency below about 10 µM; note: potency is the fitted concentration of half-maximal effect); settings: purified GBA, blue fluorogenic substrate, 40 min
Lysosomal acid glucosylceramidase (Homo sapiens), sequence (P04062 whole entry, looked up): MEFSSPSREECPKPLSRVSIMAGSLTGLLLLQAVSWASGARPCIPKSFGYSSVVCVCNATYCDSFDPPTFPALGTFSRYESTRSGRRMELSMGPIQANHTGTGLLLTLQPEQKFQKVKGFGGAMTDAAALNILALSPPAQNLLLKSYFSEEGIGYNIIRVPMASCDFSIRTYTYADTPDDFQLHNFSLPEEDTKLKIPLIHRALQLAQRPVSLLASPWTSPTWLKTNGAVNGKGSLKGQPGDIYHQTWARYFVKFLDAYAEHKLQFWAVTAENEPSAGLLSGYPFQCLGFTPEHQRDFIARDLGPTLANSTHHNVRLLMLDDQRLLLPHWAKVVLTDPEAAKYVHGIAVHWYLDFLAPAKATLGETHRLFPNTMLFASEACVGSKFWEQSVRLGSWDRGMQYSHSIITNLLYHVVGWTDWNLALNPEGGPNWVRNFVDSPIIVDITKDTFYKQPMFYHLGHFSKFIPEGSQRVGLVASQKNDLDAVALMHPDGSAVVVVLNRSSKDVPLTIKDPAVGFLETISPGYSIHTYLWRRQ
In short: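 Compounds titrated from 0.6 nM upwards against 0.2 nM enzyme in pH 5.9 citric acid/KH2PO4, taurocholate, tween-20; blue fluorogenic substrate 80 uM, 40 min room temperature, stopped and read Ex 365/Em 440 for AC50.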

[19] = AP1 Signaling Pathway (AID 357; active = well fitted curve in either direction with a large enough effect, not every such curve was filed as active; note: % is set by controls: 0 for no effect and ±100 for the full control effect); settings: ME-180 AP-1-bla reporter, EGF-induced, beta-lactamase ratio, 5 h; at 7.69 µM (top of the series) unless noted
In short: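 ME-180 cells with beta-lactamase reporter under AP-1 response element, stimulated with EC50 EGF; compounds tested in titration series, 5 h at 37 °C. CCF4 substrate added 2.5 h at room temperature; 460/530 nm emission ratio gave %activity and AC50.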

[20] = target: Glucocorticoid receptor (Homo sapiens) (UniProt P04150); assay: GR-EFC Redistribution (AID 451; calls by dose curve; note: potency is the fitted concentration of half-maximal effect); settings: CHO-K1 GR-EFC translocation, beta-gal luminescence, 2 h
Glucocorticoid receptor (Homo sapiens), sequence (P04150 whole entry, looked up, the tested form may be a part): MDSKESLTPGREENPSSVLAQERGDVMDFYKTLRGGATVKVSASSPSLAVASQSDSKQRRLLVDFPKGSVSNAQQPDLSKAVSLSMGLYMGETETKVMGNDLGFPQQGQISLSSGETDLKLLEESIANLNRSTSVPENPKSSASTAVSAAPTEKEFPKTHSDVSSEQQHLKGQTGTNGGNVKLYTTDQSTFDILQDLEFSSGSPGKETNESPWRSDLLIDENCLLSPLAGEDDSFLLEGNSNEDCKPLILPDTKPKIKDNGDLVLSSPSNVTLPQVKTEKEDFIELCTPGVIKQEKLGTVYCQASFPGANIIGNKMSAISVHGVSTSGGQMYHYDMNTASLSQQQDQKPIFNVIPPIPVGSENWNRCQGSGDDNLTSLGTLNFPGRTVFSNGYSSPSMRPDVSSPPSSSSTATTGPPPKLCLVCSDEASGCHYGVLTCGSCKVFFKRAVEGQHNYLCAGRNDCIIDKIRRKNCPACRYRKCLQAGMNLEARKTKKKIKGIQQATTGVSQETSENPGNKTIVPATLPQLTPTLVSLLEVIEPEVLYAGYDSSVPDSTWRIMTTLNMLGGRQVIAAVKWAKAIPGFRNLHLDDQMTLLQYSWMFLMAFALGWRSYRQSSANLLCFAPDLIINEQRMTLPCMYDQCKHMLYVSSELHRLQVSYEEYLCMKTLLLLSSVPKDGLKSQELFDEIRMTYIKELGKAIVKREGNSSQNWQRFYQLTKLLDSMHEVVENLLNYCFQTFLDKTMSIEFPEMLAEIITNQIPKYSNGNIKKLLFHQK
In short: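 CHO-K1 cells stably expressing nuclear-localized β-gal enzyme acceptor and GR fused C-terminally to the enzyme donor fragment; ligand-driven nuclear translocation restores β-gal by complementation. Compounds titrated up to 46 uM final, 2 h at 37 °C; luminescence read.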

[21] = target: Mitogen-activated protein kinase 10 (Mus musculus) (UniProt Q61831); assay: JNK3 AlphaScreen Assay (AID 530; active = well fitted curve in either direction with a large enough effect, not every such curve was filed as active)
In short: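 Inhibitors reduce antibody binding to phosphorylated biotin-cJun, lowering AlphaScreen luminescence. Lysates from HepG2 cells pre-activated by IL-1beta plus TNF-alpha supplied JNK3; compounds were titrated.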

[22] = qHTS Assay for Identification of Small Molecule Agonists for Hypoxia Response Element Signaling Pathway (AID 914; active = well fitted activation curve with a large enough effect in the signal ratio, with a control signal flat, not every such curve was filed as active; the % refers to the signal ratio; note: potency is the fitted concentration of half-maximal effect); settings: ME-180 (cervical carcinoma) HRE-bla reporter, beta-lactamase ratio, CoCl2, 17 h; activation: active compounds read high
In short: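 HRE-bla ME-180 cells, overnight plating in Opti-MEM with 0.5% dialyzed FBS; cpd titration + EC50 CoCl2, 17 h, 37 degrees Celsius; CCF4 2.5 h RT; 460/530 nm ratio; AC50.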

[23] = target: Dual specificity protein kinase CLK4 (Homo sapiens) (UniProt Q9HAZ1); assay: qHTS Assay for Inhibitors of CDC-like Kinase 4 (Kinase-Glo Assay) (AID 1770); note: % is set by controls: 0 for no effect and ±100 for the full control effect; nearly all actives have a fitted effect of over 65% in size
Dual specificity protein kinase CLK4 (Homo sapiens), sequence (Q9HAZ1 whole entry, looked up): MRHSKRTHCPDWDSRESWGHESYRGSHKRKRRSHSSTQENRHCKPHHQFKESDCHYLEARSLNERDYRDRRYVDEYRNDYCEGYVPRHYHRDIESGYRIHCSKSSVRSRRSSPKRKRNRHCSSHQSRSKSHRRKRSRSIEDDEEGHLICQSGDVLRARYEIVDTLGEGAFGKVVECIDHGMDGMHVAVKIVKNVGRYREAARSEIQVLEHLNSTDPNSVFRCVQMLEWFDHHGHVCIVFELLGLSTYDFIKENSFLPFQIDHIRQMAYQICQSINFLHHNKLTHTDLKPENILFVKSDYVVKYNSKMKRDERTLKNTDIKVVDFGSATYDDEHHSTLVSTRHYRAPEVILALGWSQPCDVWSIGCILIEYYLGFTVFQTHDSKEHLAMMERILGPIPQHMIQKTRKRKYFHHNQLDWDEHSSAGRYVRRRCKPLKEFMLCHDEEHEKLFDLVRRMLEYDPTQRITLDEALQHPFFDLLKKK
In short: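 Luminescent ATP-depletion read-out (Kinase-Glo) after 4.5 h room-temperature reaction of Clk4 (25 nM final) with RS peptide (100 uM) and ATP (1 uM), pH 7.5 Tris buffer with MgCl2 and DTT.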

[24] = target: Dual specificity protein kinase CLK4 (Homo sapiens) (UniProt Q9HAZ1); assay: qHTS Assay for Inhibitors of CDC-like Kinase 4 (ADP-Glo Assay) (AID 1771); note: % is set by controls: 0 for no effect and ±100 for the full control effect; nearly all actives have a fitted effect of over 70% in size
In short: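 25 nM Clk4 with 100 uM RS repeat peptide and 1 uM ATP (final) in buffer with 2 mM MgCl2, 0.5 mM EGTA, 2.5 mM DTT, 0.01% Triton X-100; 1 h at room temperature; ADP-Glo luminescence for ADP formed.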

[25] = target: Dual specificity protein kinase CLK4 (Homo sapiens) (UniProt Q9HAZ1); assay: qHTS Assay for Inhibitors of CDC-like Kinase 4 (ADP-FP Assay) (AID 1795);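 note: recombinant human CLK4 phosphorylating RS repeat peptide at 1 µM ATP; % is set by controls: 0 for no effect and ±100 for the full control effect; nearly all actives have a fitted effect of over 60% in size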
In short: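 Kinase activity was measured as ADP production using Transcreener orange tracer (4 nM) and ADP antibody (1 ug/mL) fluorescence polarization, with ADP calculated from a calibration curve. The 1 h reaction contained 6.25 nM Clk4, 1 uM ATP and 100 uM RS peptide at pH 7.5 with Mg2+.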

[26] = target: Ubiquitin carboxyl-terminal hydrolase 1 (Homo sapiens) (UniProt O94782); assay: Inhibitors of USP1/UAF1: Pilot qHTS (AID 504865);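 note: rhodamine fluorescence freed from ubiquitin-rhodamine substrate followed over time; top concentration of the series differs between compounds; % is set by controls: 0 for no effect and ±100 for the full control effect; nearly all actives have a fitted effect of over 35% in size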
Ubiquitin carboxyl-terminal hydrolase 1 (Homo sapiens), sequence (O94782 whole entry, looked up): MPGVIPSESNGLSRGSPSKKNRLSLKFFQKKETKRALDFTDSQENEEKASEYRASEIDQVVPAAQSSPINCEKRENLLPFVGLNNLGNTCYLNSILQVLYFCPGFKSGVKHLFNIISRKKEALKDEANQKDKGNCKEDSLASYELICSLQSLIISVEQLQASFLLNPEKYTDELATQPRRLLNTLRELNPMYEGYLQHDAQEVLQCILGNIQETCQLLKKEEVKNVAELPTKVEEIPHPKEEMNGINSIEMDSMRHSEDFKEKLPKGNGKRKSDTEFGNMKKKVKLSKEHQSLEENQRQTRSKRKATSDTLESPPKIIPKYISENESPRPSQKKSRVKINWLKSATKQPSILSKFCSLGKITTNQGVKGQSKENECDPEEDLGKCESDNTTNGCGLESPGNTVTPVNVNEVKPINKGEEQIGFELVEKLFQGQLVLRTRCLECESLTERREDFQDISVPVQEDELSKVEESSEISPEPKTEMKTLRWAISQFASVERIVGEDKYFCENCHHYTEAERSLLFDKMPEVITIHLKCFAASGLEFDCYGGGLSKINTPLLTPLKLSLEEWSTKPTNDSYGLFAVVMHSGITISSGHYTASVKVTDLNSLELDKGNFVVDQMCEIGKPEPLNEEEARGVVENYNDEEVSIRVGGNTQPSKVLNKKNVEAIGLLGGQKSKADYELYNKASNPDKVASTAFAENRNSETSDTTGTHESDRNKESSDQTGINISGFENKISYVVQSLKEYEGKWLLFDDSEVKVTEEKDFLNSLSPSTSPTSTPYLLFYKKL
In short: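 Deubiquitinase activity followed as kinetic rhodamine fluorescence release from 150 nM Ub-Rho. 1 nM USP1/UAF1 with compound, after 15 min room-temperature preincubation, in HEPES pH 7.8 buffer containing TCEP, EDTA, BSA and Tween-20.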

[27] = target: Glucocorticoid receptor (Homo sapiens) (UniProt P04150); assay: GR-GFP Redistribution (AID 450;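 active = compounds whose dose series gives a full or clear partial fitted curve of increased nuclear translocation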; note: potency is the fitted concentration of half-maximal effect); settings: U2OS GR-GFP nuclear translocation, laser cytometry, 2 h

CC(C)=CCC[C@](C)(OC1OC(COC2OCC(O)C(O)C2O)C(O)C(O)C1O)[C@H]1CC[C@]2(C)[C@@H]1[C@H](O)C[C@@H]1[C@@]3(C)CC[C@H](OC4OC(CO)C(O)C(O)C4OC4OC(CO)C(O)C(O)C4O)C(C)(C)[C@@H]3CC[C@]12C (some centres not stated)
inactive: Potency [1] | outcome [2] | Potency [3] | outcome [4] | outcome [5] | Potency [6] | Potency [7] | Potency [8] | Potency [9] | Potency [10] | outcome [11] | Potency [12] | max response [13] 4.44% | outcome [14] | Potency [15] | outcome [16] | outcome [17]

CCCCC(=O)N(Cc1ccc(-c2ccccc2-c2nn[nH]n2)cc1)[C@H](C(=O)O)C(C)C
inactive: Potency [1] | Potency [6]

CCNc1ncc2nc(-c3ccc(OC)cc3)c(=O)n(C)c2n1
active: Potency [22] 3.98 µM
inactive: Potency [18] > 11.4 µM | activity change, negative = inhibition [19] 22.4% | Potency [20] > 46 µM | Potency [21] | Potency [23] | Potency [24] | Potency [25] | Potency [26]

COc1ccccc1CNc1cc(-c2ccccc2CN(C)C)ncn1
inactive: Potency [18] > 11.4 µM | activity change, negative = inhibition [19] 4.71% | Potency [27] > 46 µM | Potency [20] > 46 µM | Potency [21] | Potency [23] | Potency [24] | Potency [25] | Potency [26]
